Inconclusive results are not listed. Calls of active or inactive are those of the source. Calls come from the whole dose curve; as a rule, active = well fitted cell-killing curve with a large enough effect in the repeat runs; inconclusive = weak or mixed curves, or effect the other way; inactive = flat fitted curve, though single readings scatter.
Experiment: qHTS assay to identify small molecule agonists of the androgen receptor (AR) signaling pathway in the presence of an antagonist - cell viability counter screen (AID 1259379); note: nearly all actives have a fitted effect of over 25% in size;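 for activity change, negative = cytotoxicity: MDA-kb2 human breast cancer cells carrying an MMTV luciferase reporter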
Details: MDA-kb2 viability, CellTiter-Fluor, 16 h; series mostly up to 92.4 µM; activity change, negative = cytotoxicity: at the top concentration
Outline: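 Cytotoxicity is assessed by CellTiter-Fluor in MDA-kb2 cells carrying an MMTV-driven luciferase reporter. Cells receive 3.0uM nilutamide plus compounds at 15 concentrations and incubate 16 hr at 37C without CO2 before fluorescence reading.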
% is set by controls: 0 for no effect and ±100 for the full control effect; potency is the fitted concentration of half-maximal effect.

| SMILES | activity change, negative = cytotoxicity | Potency |
| --- | --- | --- |
| CC(C)(C)C(=O)Cl | 2.88% (inactive) |  |
| O=C1C2CC=CCC2C(=O)N1SC(Cl)(Cl)Cl (configuration not stated) |  | 30.1 µM (active) |
| O=C(Cl)C(Cl)Cl | -0.745% (inactive) |  |
| C/C=C/CC#N | 2.74% (inactive) |  |
| S=C=S | -3.31% (inactive) |  |
| O=C1CC(=O)NC(=O)N1 | -0.124% (inactive) |  |
| CCN(CCO)CCO | 0.687% (inactive) |  |
| ClC1=C(Cl)C2(Cl)C(CBr)CC1(Cl)C2(Cl)Cl (configuration not stated) |  | inactive |
| CCOC(=O)c1ncn2c1CN(C)C(=O)c1c(I)cccc1-2 | 0.292% [at 42.5 µM] (inactive) |  |
| COc1ccccc1OC | -0.532% (inactive) |  |
| c1cncc([C@@H]2CCCCN2)c1 | 5.58% (inactive) |  |
| CCOP(=S)(OCC)Oc1ccc(Cl)cc1Cl | -1.75% (inactive) |  |
| CC(Cc1ccccc1)NCCn1cnc2c1c(=O)n(C)c(=O)n2C (configuration not stated) | -7.45% (inactive) |  |
| CC(C)(O)C(Cl)(Cl)Cl | 1.32% [at 42.5 µM] (inactive) |  |
| O=C(Cl)CCl | -2.27% (inactive) |  |
| C=C1C[C@@H]2[C@H](CC[C@]3(C)C(=O)CC[C@@H]23)[C@@]2(C)C=CC(=O)C=C12 | 0.861% [at 42.5 µM] (inactive) |  |
| N#CN | -8.72% [at 240 µM] (inactive) |  |
| CCN(CCO)CCn1c(Cc2ccccc2)nc2c1c(=O)n(C)c(=O)n2C | 1.63% [at 42.5 µM] (inactive) |  |
| CC[C@H](N)c1ccccc1 | 2.33% (inactive) |  |
| C=CC1(C)OC(=O)N(c2cc(Cl)cc(Cl)c2)C1=O (configuration not stated) |  | inactive |
| CN=CNc1ccc(C)cc1C | 0.391% (inactive) |  |
| O=C(Cl)C(Cl)(Cl)Cl | 2.27% (inactive) |  |
| CCOC(=O)C(Cl)Cc1cc(-n2nc(C)n(C(F)F)c2=O)c(F)cc1Cl (configuration not stated) | 2.02% (inactive) |  |
| Cc1cc(OC(=O)N(C)C)nn1C(=O)N(C)C | -0.0499% (inactive) |  |
| O=C(O)c1c(Cl)ccc2cc(Cl)cnc12 | -0.65% (inactive) |  |
| COP(=O)(OC)O/C(C)=C/C(=O)N(C)C | 1.33% (inactive) |  |
| Cn1c(CCCC(=O)O)nc2cc(N(CCCl)CCCl)ccc21 | 1.35% [at 42.5 µM] (inactive) |  |

Source: PubChem BioAssay (Tox21)
